Source: PubChem
3T3 cytotox: Cytotoxic Profiling in NIH 3T3 Cell Line of Diverse Libraries Using Quantitative High-Throughput Screening. NIH 3T3 viability, CellTiter-Glo ATP luminescence, 48-72 h. Potency, µM (highest dose often 96.7 µM), inactives show at the highest dose activity change, negative = cytotoxicity, hits mostly inhibitors. hit rate 4.3% among 94,000; also: nearly all actives have a fitted effect of over 55% in size
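Cells were seeded at 400 per well, treated with pin-transferred compound, and kept 48 or 72 hr at 37 °C before CellTiter-Glo addition and luminescence imaging of cellular ATP.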
hNpr1 antagonist: Natriuretic polypeptide receptor (hNpr1) antagonism - Primary qHTS. Potency, µM (series often up to 46.3 µM), for the others: at the highest dose activity change, negative = inhibition, usual class: inhibitors. HEK293 hNpr1 GloSensor cGMP, ANP-stimulated luminescence. hit rate 1.6% among 76,000. AID 1347048, 2019. Atrial natriuretic peptide receptor 1 (Homo sapiens), P16066; calls by dose curve; also: nearly all actives have a fitted effect of over 60% in size
Target sequence (P16066 whole entry, looked up): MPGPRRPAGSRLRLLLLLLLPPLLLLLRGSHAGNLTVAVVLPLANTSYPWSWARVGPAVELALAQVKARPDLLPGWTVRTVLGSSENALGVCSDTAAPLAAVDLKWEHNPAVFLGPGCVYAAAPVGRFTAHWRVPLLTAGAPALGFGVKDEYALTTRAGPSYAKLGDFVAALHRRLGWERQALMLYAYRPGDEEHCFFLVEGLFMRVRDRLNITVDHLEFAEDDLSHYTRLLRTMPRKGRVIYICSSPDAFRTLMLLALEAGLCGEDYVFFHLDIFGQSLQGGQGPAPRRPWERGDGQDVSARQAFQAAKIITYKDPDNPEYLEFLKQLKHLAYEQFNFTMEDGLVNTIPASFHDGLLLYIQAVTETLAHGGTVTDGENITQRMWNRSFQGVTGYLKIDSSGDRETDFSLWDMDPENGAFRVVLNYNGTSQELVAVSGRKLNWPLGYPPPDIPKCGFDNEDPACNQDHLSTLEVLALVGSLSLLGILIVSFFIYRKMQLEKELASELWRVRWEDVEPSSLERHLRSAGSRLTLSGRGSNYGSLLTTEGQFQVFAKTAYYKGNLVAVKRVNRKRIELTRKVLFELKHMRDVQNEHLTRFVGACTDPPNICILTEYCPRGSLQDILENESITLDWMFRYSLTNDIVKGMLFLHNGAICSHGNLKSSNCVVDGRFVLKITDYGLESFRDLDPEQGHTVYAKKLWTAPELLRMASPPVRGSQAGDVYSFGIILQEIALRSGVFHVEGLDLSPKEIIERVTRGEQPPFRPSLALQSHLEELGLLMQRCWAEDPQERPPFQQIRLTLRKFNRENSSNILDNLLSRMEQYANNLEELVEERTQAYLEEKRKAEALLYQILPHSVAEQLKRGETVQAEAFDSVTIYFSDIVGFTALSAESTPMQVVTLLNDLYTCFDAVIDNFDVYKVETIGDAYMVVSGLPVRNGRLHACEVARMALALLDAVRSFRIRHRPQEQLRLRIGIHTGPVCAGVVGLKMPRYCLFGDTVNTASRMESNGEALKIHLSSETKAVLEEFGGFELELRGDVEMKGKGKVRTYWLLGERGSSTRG
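HEK293 cells stably expressing human Npr1 and cGMP GloSensor pGS-40F, loaded 2 h with 2% GloSensor reagent, given compound 30 min at room temperature. Luminescence read before and 20 min after 0.1 nM hNppA.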
HEK293 viab: GF-AFC viability counterscreen for inhibitors of alpha-synuclein gene (SNCA) expression; Potency, µM (top dose mostly 57.1 µM), for inactives: at the top dose activity change, negative = cytotoxicity, actives largely listed as cytotoxic; HEK-293-SNCA-luc viability, GF-AFC fluorescence, 24 h; hit rate 0.12% among 150,000; AID 1671193, 2021;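 also: 0% = DMSO-treated cells and -100% = medium-only wells without cells; nearly all actives have a fitted effect of over 30% in size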
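Cytotoxicity counterscreen: after 24 h compound treatment of genome-edited SNCA-luciferase HEK-293 cells, live-cell protease substrate GF-AFC read by fluorescence after 30 min; activity scaled between DMSO (0%) and medium-only (-100%), curves Hill-fitted.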
SNCA expr inh: Primary qHTS assay for inhibitors of alpha-synuclein gene (SNCA) expression | HEK-293 SNCA-luciferase knock-in, luminescence, 24 h | Potency, µM (doses to about 57.2 µM), without a hit: at the highest dose activity change, negative = inhibition, usual class: inhibitors | hit rate 0.17% among 140,000 | AID 1671194, 2021;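 also: plate controls were DMSO cells for no effect and cell-free wells for full effect; nearly all actives have a fitted effect of over 45% in size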
HEK cytotox: Cytotoxic Profiling in HEK 293 Cell Line of Diverse Libraries Using Quantitative High-Throughput Screening | hit rate 6.6% among 94,000 | AID 1345083, 2018 | HEK 293 viability, ATP luminescence (CellTiter-Glo), 48-72 h | Potency, µM (titrated, usually from 115 µM), without a hit: at the top dose activity change, negative = cytotoxicity, usual class: inhibitors; also: nearly all actives have a fitted effect of over 60% in size
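Read-out: CellTiter-Glo ATP luminescence. Cells: HEK 293, 250 cells/well. Exposure: 48 or 72 hr, 37 degree Celsius.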
FLuc inh: Firefly luciferase inhibition profiling of diverse chemical library using quantitative high-throughput screening; purified P. pyralis luciferase, luminescence, biochemical; Potency, µM (series often up to 115 µM), hits mostly inhibitors; hit rate 2.5% among 76,000; AID 1347043, 2019; also: nearly all actives have a fitted effect of over 65% in size
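Purified P. pyralis luciferase (10nM final) in 50mM Tris acetate pH 7.5, 10mM Mg acetate, 0.01% Tween-20, 0.05% BSA with 10uM D-luciferin and 10uM ATP. Compounds titrated qHTS. Luminescence imaged on CCD.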
Active calls of the source: *; i = inactive; ? = inconclusive; · = not tested or not shown; [ ] = remark or other dose. Only some compounds are listed: those with a hit (about 7.2% of all), similar ones and a draw of the others. Unless noted, calls follow the shape of the dose curve; as a rule, active = well fitted curve in the direction sought with a large enough effect; inconclusive = small, poorly fitted or top-dose-only effect, or another doubt; inactive = no such curve, though single readings can be large; an effect the other way counts as inactive or inconclusive. Unless noted, % is scaled to controls: 0 for no effect and ±100 for the full control effect; potency is read from the fitted curve at half-maximal effect.

SMILES | 3T3 cytotox | hNpr1 antagonist | HEK293 viab | SNCA expr inh | HEK cytotox | FLuc inh
CN(Cc1cnccn1)C(=O)c1csc2nc(-c3cccc(C(F)(F)F)c3)cn12 | ? | 16% | ? | ? | ? | ?
CCCn1c(C)cnc1CC1CCCN(C(=O)c2ccc(OC)cc2)C1 (configuration not stated) | -19% | -1% | ? | 17% | 4% | i
c1cncc(Cc2noc(C3CN(Cc4ccsc4)C3)n2)c1 | 25µM* | -6% | -20% | 11% | ? | i
CCNc1cc(N2CCC(CCC(=O)NC(CC)CC)CC2)ncn1 | -20% | -13% | -15% | ? | ? | i
O=C(NCC1CCCCCC1)C1CCCN(c2nccc(Nc3ccccc3F)n2)C1 (configuration not stated) | ? | · | 4%[12.5 µM] | ? | 28µM* | ·
CN(CC(=O)N1CCC(CCOc2ccccc2F)C1)S(=O)(=O)c1ccc2c(c1)oc(=O)n2C (configuration not stated) | ? | -23% | -12% | ? | 40µM* | i
CCc1nc2c(c(-c3ccc(Cl)cc3)n1)CCN(Cc1cccc3ccccc13)CC2 | -23% | 0% | 3% | -21% | 45µM* | i
O=C(c1cccnc1)N1CCC2(CC1)COc1ccccc1NC2=O | -6% | 0% | 7% | -1% | i | i
CNc1cc(C2CC(NS(=O)(=O)c3ccc(Cl)s3)C2)nc(N)n1 (configuration not stated) | ? | -19% | -8% | 3% | ? | i
O=C(N[C@@H]1CN(C(=O)Nc2cccc(C(F)(F)F)c2)CCC[C@H]1O)c1ccc(OCc2ccccc2)cc1 | 40µM* | 2% | ? | ? | 32µM* | i
COc1cccc(CNC(=O)[C@@H]2C[C@@H](O)CN2C2CCN(C(=O)CCc3ccccc3)CC2)c1 | -18% | 0% | 2% | -20% | -1% | i
Cc1ccc(-c2noc([C@@H]3Cc4nc[nH]c4CN3Cc3ccccc3)n2)cc1 | 79µM* | -12%[70.6 µM] | -14%[87.6 µM] | ? | 100µM* | ?
Cc1ccc([S+](=O)([O-])N2CCc3nc(-c4ccc(Cl)cc4)nc(-c4ccccc4)c3C2)cc1 | -13% | -2% | 13% | 135% | ? | 28µM*
CCCn1c(C)cnc1CCNS(=O)(=O)CCC | -15% | 2% | 1% | 15% | i | i
Cc1noc(C)c1-c1cc2cc(CO)oc2c(NC2CCOCC2)n1 | 25µM* | -19%[70.6 µM] | 16%[87.6 µM] | 86%[87.6 µM] | ? | i
CCN(CC)[C@H]1[C@@H]2OC[C@@H](O2)[C@@H](NCc2ccccc2OC)[C@@H]1O | 5%[174 µM] | 3%[70.6 µM] | 15%[87.6 µM] | 4%[87.6 µM] | i | i
COc1ccc(CN2CCN(c3nc(C)ccc3C#N)CC2CCO)cc1C (configuration not stated) | ? | -19% | -4% | -14% | 50µM* | i
O=C(NCc1ccccc1)C1CCCN(c2nccc(Nc3ccccc3F)n2)C1 (configuration not stated) | 32µM* | · | 2%[12.5 µM] | -5% | 18µM* | ·
Cn1cc(CN2C[C@@H](F)[C@@H](OCc3nc4ccc(C#N)cc4[nH]3)C2)c2ccccc21 | 89µM* | ? | -13%[87.6 µM] | -14%[87.6 µM] | 89µM* | i
CC(C)CN1C(=O)CO[C@H](c2ccc(NC(=O)c3ccc(C(F)(F)F)cc3)cc2)[C@H]1CO | ? | 13µM* | -14% | 5% | ? | 45µM*
C#CCNC(=O)c1nc(-c2ccsc2)c2cnccn12 | -21%[138 µM] | 0%[70.6 µM] | 7%[87.6 µM] | -35%[87.6 µM] | 100µM* | i
Cc1ccc(-n2nc3c(=O)n(CCCC(=O)NC(C)c4ccccc4)nc(C)c3c2C)cc1 (configuration not stated) | · | · | 2% | 28µM* | · | ·
C#CCNC(=O)[C@@H]1Cc2cn(Cc3cc(C)on3)c3cccc(c23)[C@H](CC(C)C)N1 | ? | 8%[70.6 µM] | -1%[87.6 µM] | 16%[87.6 µM] | ? | i
O=C(c1ccc(F)cc1)N1CCC2(CC1)CCN(CCc1ccccc1)c1ccccc1O2 | ? | 0% | -9% | -30% | 40µM* | i
C[S+](=O)([O-])c1ccc(-c2cc(C(=O)N3CCN(c4ncccn4)CC3)nn3cccc23)cc1 | -24% | · | -26% | 53% | 50µM* | ·
SMILES | 3T3 cytotox | hNpr1 antagonist | HEK293 viab | SNCA expr inh | HEK cytotox | FLuc inh
Fc1ccc(-c2nnc3ccc(Nc4ccc(N5CCOCC5)cc4)nn23)nc1 | ? | -1%[70.6 µM] | ? | ? | ? | i
CC(=O)N1CCN(C[C@@H]2C=C(C)[C@H](Cc3nnc(-c4ccncc4)o3)C[C@H]2C(C)C)CC1 | -24%[174 µM] | -5%[70.6 µM] | 1%[87.6 µM] | -14%[87.6 µM] | ? | i
CN1CCN(C(=O)c2csc(N3CCN(c4ccc(Cl)cc4)CC3)n2)CC1 | ? | -11% | -25% | 9% | ? | ?
O=C(c1ccc(Cl)cc1)N1CCC2(Cc3ccccc3NC2=O)C1 (configuration not stated) | ? | -27%[70.6 µM] | ? | -19%[87.6 µM] | ? | i
COCCN1C(=O)CCc2cc(NC(=O)c3ccccc3C)ccc21 | -13% | 0% | -3% | -21% | -9% | i
O=C(NCc1cccc(F)c1)C1CCCN1C(=O)c1cccc(-c2ccccn2)c1 (configuration not stated) | -9% | · | -13% | -16% | -8% | ·
Cc1ccc(-c2cc(N3CCCN(C(=O)Cc4ccccc4)CC3)n[nH]2)cc1C | 40µM* | -13% | ? | ? | ? | ?
O=C(c1ccc(Cl)cc1)N1CCC(N2CC3CCCN3C2=O)CC1 (configuration not stated) | -4% | · | -4% | -1% | -3% | ·
c1cc2nc(-c3ccsc3)[nH]c2cn1 | ? | -10%[70.6 µM] | 2%[87.6 µM] | 22%[87.6 µM] | ? | ?
O=C(NC1CCOCC1)c1ccc2c(c1)C1(CCN(CC3CC3)C1)CN2Cc1ccccc1 (configuration not stated) | ? | 0% | -6% | 3% | ? | i
Cc1cc(C(=O)N2CCC3(CC2)c2[nH]c4ccccc4c2CCN3C)n(C)n1 | -16% | 5% | -7%[12.5 µM] | 2% | 40µM* | i
c1ccc(CO[C@H]2COCCN(c3nc4ccccc4s3)C2)cc1 | ? | -4%[70.6 µM] | 4%[87.6 µM] | 22%[87.6 µM] | 112µM* | ?
CS(=O)(=O)N1CCC2(CC1)CC(=O)N(CCCc1ccccc1)C2 | 5% | 6% | 6% | 18% | i | i
